Experimental findings from PubChem BioAssay are described below.

By inhibition is commonly meant the drop in the measured response relative to a control, in per cent.

A number with no mark means an inactive call. For part of these data: Entries with a potency or affinity are not part of this list. Active and inactive are the calls of the source. Unless noted, how the calls were made is not given here.

Assay [1] in a line: antimalarial activity against Dd2 strain (AID 2302;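 active means growth inhibition above 50% at the single 2 µM test dose, taken to imply half-maximal potency below 2 µM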;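 further: 0% = DMSO untreated growth and 100% = chloroquine plus artemisinin killed control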). To be noted: P. falciparum Dd2 in RBCs, LDH growth readout, 72 h; at 2 µM; active compounds read high.
The nature of assay [2]: human hepatoma cell viability loss – ATP luminescence, cytotoxicity control for P. falciparum antimalarial project, primary screen (AID 2303;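 active means inhibition above 50%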;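 further: 0% = DMSO wells and 100% = digitonin-killed cells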). To be noted: HepG2 viability, 24-48 h, at 10 µM, active compounds read high.
Assay [3] deals with L-lactate dehydrogenase (Plasmodium falciparum (isolate CDC / Honduras)) (UniProt Q27743). As to the kind of experiment: PfLDH activity inhibition – cell lysate, 3D7 strain, counter-screen for P. falciparum growth inhibition project (AID 2304).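 Further: 0% = vehicle and 100% = reference inhibitor.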 To be noted: P. falciparum 3D7 crude extract, LDH APAD/NBT absorbance; at 2 µM; active compounds read high.
A short description of assay [4]: inhibition of 3D7 malaria parasite growth – strain 3D7 (AID 2306).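 Further: 0% = DMSO wells and 100% = chloroquine plus artemisinin control wells.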 To be noted: P. falciparum 3D7 erythrocytic growth, LDH absorbance, 72 h; at 2 µM; active compounds read high.
Assay [5] deals with Calcium-dependent protein kinase 1 (Plasmodium falciparum (isolate 3D7)) (UniProt P62344). As to the kind of experiment: PfCDPK1 kinase inhibitors, biochemical, TCAMS library (AID 1159585; cut-off not given, nearly all actives have IC50 up to about 0.98 µM;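 further: inhibitors leave more ATP so luminescence rises with inhibition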). To be noted: recombinant PfCDPK1, Kinase-Glo ATP depletion luminescence. Background: In Kinase-Glo more light means more ATP remaining.
Assay [6] deals with Plasmodium falciparum protein kinase 6 (PK6, PF3D7_1337100) (UniProt Q8IDW1). As to the kind of experiment: PfPK6 kinase inhibitors, biochemical, TCAMS library (AID 1159586). To be noted: recombinant PfPK6, Kinase-Glo ATP depletion luminescence.
In assay [7] the target is Protein kinase 7 (PK7), Plasmodium falciparum 3D7 (PF3D7_0213400) (UniProt Q7YTF7). As to the kind of experiment: inhibition of Plasmodium PK7 catalytic activity – biochemical, TCAMS antimalarial set, Kinase-Glo luminescence (AID 1159587). To be noted: recombinant PfPK7, Kinase-Glo ATP depletion luminescence.
The target of assay [8] is Calcium-dependent protein kinase 4 (Plasmodium falciparum (isolate 3D7)) (UniProt Q8IBS5). As to the kind of experiment: PfCDPK4 kinase inhibitors, biochemical, TCAMS library (AID 1159588; cut-off not given, nearly all actives have IC50 up to about 0.91 µM). To be noted: recombinant PfCDPK4, Kinase-Glo ATP depletion luminescence.
Sequence of Calcium-dependent protein kinase 4 (Plasmodium falciparum (isolate 3D7)) (Q8IBS5 whole entry, looked up): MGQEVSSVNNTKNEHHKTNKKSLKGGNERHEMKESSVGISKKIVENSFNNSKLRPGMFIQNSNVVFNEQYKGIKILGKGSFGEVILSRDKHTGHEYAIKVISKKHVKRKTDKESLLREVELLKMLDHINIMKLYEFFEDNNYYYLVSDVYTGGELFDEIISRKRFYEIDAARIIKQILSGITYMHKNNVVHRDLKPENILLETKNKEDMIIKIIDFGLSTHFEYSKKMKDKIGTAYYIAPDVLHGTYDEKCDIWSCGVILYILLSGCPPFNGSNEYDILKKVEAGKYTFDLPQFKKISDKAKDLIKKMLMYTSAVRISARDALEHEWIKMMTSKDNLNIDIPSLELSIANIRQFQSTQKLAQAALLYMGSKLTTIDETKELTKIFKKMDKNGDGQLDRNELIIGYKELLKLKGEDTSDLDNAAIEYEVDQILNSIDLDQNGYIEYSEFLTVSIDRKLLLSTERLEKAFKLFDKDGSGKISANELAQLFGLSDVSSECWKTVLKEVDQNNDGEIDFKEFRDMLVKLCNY

Sequence of Protein kinase 7 (PK7), Plasmodium falciparum 3D7 (PF3D7_0213400) (Q7YTF7 1-343): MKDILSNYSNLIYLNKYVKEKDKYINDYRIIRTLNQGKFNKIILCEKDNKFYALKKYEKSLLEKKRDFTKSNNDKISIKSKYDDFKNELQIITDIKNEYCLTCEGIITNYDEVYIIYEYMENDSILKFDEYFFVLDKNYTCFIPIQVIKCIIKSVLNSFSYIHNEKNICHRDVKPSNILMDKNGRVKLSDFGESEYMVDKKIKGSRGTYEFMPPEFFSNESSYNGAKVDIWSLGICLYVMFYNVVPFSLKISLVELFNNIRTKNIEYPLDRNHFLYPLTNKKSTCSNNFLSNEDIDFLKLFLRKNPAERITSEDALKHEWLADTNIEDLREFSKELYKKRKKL
Sequence of L-lactate dehydrogenase (Plasmodium falciparum (isolate CDC / Honduras)) (Q27743 whole entry, looked up): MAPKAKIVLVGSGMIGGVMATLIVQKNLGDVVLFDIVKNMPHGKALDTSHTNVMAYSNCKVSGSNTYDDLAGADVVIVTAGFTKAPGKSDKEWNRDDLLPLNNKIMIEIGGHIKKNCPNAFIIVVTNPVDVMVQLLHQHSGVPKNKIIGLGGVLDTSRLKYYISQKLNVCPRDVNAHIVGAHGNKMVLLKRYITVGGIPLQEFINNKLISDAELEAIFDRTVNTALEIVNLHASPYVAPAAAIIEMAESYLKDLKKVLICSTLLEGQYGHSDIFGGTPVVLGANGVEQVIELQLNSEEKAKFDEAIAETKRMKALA
Sequence of Calcium-dependent protein kinase 1 (Plasmodium falciparum (isolate 3D7)) (P62344 whole entry, looked up): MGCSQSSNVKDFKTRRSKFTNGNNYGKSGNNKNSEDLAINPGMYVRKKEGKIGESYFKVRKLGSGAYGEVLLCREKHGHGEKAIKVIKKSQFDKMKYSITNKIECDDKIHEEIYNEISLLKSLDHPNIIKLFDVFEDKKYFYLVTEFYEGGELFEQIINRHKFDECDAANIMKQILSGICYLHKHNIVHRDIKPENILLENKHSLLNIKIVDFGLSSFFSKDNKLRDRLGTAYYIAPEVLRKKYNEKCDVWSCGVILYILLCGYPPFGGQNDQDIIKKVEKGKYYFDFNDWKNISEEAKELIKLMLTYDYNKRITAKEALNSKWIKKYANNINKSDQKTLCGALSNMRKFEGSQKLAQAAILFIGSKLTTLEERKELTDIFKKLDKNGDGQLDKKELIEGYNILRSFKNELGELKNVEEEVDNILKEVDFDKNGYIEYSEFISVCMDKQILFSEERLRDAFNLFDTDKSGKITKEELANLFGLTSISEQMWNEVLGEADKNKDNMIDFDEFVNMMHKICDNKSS
Sequence of Plasmodium falciparum protein kinase 6 (PK6, PF3D7_1337100) (Q8IDW1 1-305): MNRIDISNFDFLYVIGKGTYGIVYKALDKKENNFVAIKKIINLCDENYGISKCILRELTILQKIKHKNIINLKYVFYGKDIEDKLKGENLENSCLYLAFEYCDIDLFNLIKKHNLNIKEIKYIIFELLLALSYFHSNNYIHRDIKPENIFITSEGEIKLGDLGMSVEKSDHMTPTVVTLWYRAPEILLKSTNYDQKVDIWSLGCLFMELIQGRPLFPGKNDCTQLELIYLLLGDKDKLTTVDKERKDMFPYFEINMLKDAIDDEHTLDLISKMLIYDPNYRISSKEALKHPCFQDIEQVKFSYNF

On to `O=C(Nc1cccc(OCc2ccccc2)c1)c1ccc(CN2CCC(Cc3ccccc3)CC2)cc1`, for which the growth inhibition is 27% in assay [1] and 100% (active) in assay [4]. Besides, the figures for the inhibition in assay [2] and in assay [3] were 41% and 3%, respectively. Moreover, the outcome in assay [5], in assay [6], in assay [7] and in assay [8] was inactive.

Regarding `CN(C)c1ccc(-c2csc(C(=O)NCC3CCN(Cc4ccc(C(C)(C)C)cc4)C3)c2)cc1` (stereo not drawn), the growth inhibition in assay [1] is 64% (active); in assay [4], 97% (active). The results for the inhibition in assay [2] and in assay [3] were 29% and 0%, respectively. The result in assay [5], in assay [6], in assay [7] and in assay [8] was inactive.

With `Cc1ccc(NC(=O)c2ccc(N3CCC(c4ccccc4C)CC3)nc2)cc1`, the figures for the growth inhibition in assay [1] and in assay [4] were 72% (active) and 83% (active), respectively. Also, the inhibition in assay [2] is 49%; in assay [3], 3%. Also, the outcome in assay [5], in assay [6], in assay [7] and in assay [8] was inactive.

On to `CC(C)NC(=O)c1cccc(-c2ccc(OCCN3CCCC3c3cc4ccccc4[nH]3)cc2)c1` (stereo not drawn), for which the growth inhibition is 34% in assay [1] and 100% (active) in assay [4]. In addition, the inhibition was 25% in assay [2] and -2% in assay [3]. Further, the result in assay [5], in assay [6], in assay [7] and in assay [8] was inactive.

In the case of `O=C(Nc1ccc(Cl)cc1)c1ccc(CN2CCCN(Cc3ccccc3)CC2)cc1`, the growth inhibition was 2% in assay [1] and 96% (active) in assay [4]. Also, the values for the inhibition in assay [2] and in assay [3] were 46% and 1%, respectively. Besides, the outcome in assay [5], in assay [6], in assay [7] and in assay [8] was inactive.

Take `COc1cc(OC)cc(-c2nn(-c3ccc([N+](=O)[O-])cc3Cl)c(=S)n2CC2CCCO2)c1` (stereo not drawn): the growth inhibition in assay [1] and in assay [4] was 98% (active) in each case. In addition, the inhibition in assay [2] is 5%; in assay [3] it was 0%. Moreover, the result in assay [5], in assay [6], in assay [7] and in assay [8] was inactive.

Regarding `c1cc(-c2ccc(CN3CCCCC3)cc2)cc(-c2nc3ccccc3[nH]2)c1`, the figures for the growth inhibition in assay [1] and in assay [4] were 79% (active) and 101% (active), respectively. Also, the inhibition in assay [2] was 39%; in assay [3], 5%. Further, the result in assay [5], in assay [6], in assay [7] and in assay [8] was inactive.

For the molecule `CCCCCCNC(=O)C1Cc2c([nH]c3cc(Cl)ccc23)C2(CCN(CCC)CC2)N1` (stereo not drawn), the growth inhibition is 18% in assay [1] and 92% (active) in assay [4]. The inhibition in assay [2] was 8%; in assay [3] it was 0%. The result in assay [5], in assay [6], in assay [7] and in assay [8] was inactive.

For `O=C(/C=C/c1ccc(Cl)c(Cl)c1)NCCCCCN1CCCC(CNS(=O)(=O)c2cccc(C(F)(F)F)c2)C1` (stereo not drawn), the values for the growth inhibition in assay [1] and in assay [4] were 0% and 92% (active), respectively. Moreover, the inhibition in assay [2] is 73% (active); in assay [3], 5%. For the same molecule, the result in assay [5], in assay [6], in assay [7] and in assay [8] was inactive.

For the molecule `COc1ccc(-c2c(C(F)(F)F)nn(C)c2NC(=O)Nc2ccc(F)cc2F)cc1`, the growth inhibition is 99% (active) in assay [1] and 101% (active) in assay [4]. Also, the inhibition in assay [2] was 8%; in assay [3], -4%. The outcome in assay [5], in assay [6], in assay [7] and in assay [8] was inactive.

For `c1cc(-c2ccc(CNC3CC3)cc2)cc(-c2nc3ccccc3[nH]2)c1`, the growth inhibition was 8% in assay [1] and 96% (active) in assay [4]. Also, the inhibition in assay [2] was 17%; in assay [3], 1%. For the same molecule, the outcome in assay [5], in assay [6], in assay [7] and in assay [8] was inactive.

Turning to `O=S(=O)(/C=C/c1ccccc1)N(Cc1ccc(-c2ccc(CNCCOc3ccccc3)cc2)cc1)CC1CCCCN1` (stereo not drawn), the figures for the growth inhibition in assay [1] and in assay [4] were 95% (active) and 99% (active), respectively. The inhibition in assay [2] is 99% (active); in assay [3], 4%. In addition, the outcome in assay [5], in assay [6], in assay [7] and in assay [8] was inactive.

With `COc1ccc(S(=O)(=O)N2CCCc3ccc(Br)cc32)cc1N1CCN(C(=O)C(Cl)(Cl)Cl)CC1`, the growth inhibition was 93% (active) in assay [1] and 97% (active) in assay [4]. Further, the inhibition in assay [2] is 23%; in assay [3], 2%. For the same molecule, the outcome in assay [5], in assay [6], in assay [7] and in assay [8] was inactive.

In the case of `O=C(Nc1ccc(-c2cccc(-c3nc4ccc(C(F)(F)F)cc4[nH]3)c2)cc1)Nc1ccc(Cl)c(Cl)c1`, the growth inhibition is 23% in assay [1] and 98% (active) in assay [4]. The inhibition in assay [2] is 42%; in assay [3], 7%. For the same molecule, the outcome in assay [5], in assay [6], in assay [7] and in assay [8] was inactive.

Consider `c1cncc(CCNCc2ccc(-c3cccc(-c4nc5ccccc5[nH]4)c3)cc2)c1`, for which the growth inhibition in assay [1] is 99% (active); in assay [4], 102% (active). Moreover, the inhibition in assay [2] is 39%; in assay [3], -2%. The outcome in assay [5], in assay [6], in assay [7] and in assay [8] was inactive.

As for `COc1cc(C)nc2ccc(NC(=O)c3cc([N+](=O)[O-])cc([N+](=O)[O-])c3)cc12`, the growth inhibition was 94% (active) in assay [1] and 102% (active) in assay [4]. Besides, the inhibition in assay [2] was -2%; in assay [3], 2%. Moreover, the result in assay [5], in assay [6], in assay [7] and in assay [8] was inactive.

Regarding `CC(C)COc1ccc(Cl)cc1Cc1ccc(-c2nc3c(F)c(F)ccc3[nH]2)o1`, the growth inhibition in assay [1] was 85% (active); in assay [4], 94% (active). Further, the inhibition in assay [2] is 26%; in assay [3] it was -1%. In addition, the outcome in assay [5], in assay [6], in assay [7] and in assay [8] was inactive.

For the molecule `C[C@@H](Oc1cc(-n2cnc3ccc(NC(=O)NC(C)(C)C)cc32)sc1C(N)=O)c1ccccc1Cl`, the growth inhibition in assay [1] was 97% (active); in assay [4], 95% (active). Further, the inhibition was 28% in assay [2] and 1% in assay [3]. Further, the result in assay [5], in assay [6], in assay [7] and in assay [8] was inactive.

Turning to `CCOc1ccc2nc(C)cc(NN=Cc3ccccc3)c2c1`, the growth inhibition was 8% in assay [1] and 96% (active) in assay [4]. In addition, the inhibition in assay [2] is 5%; in assay [3], -3%. Moreover, the outcome in assay [5], in assay [6], in assay [7] and in assay [8] was inactive.

`CC(C)N1CCN(C(CN2CCN(CCCOc3ccccc3-c3ccccc3)CC2)c2ccc(F)cc2)CC1` (stereo not drawn): the figures for the growth inhibition in assay [1] and in assay [4] were 96% (active) and 100% (active), respectively. Besides, the inhibition was 98% (active) in assay [2] and 5% in assay [3]. Moreover, the result in assay [5], in assay [6], in assay [7] and in assay [8] was inactive.

In the case of `N#Cc1ccc2nc(-c3ccccc3)[nH]c2c1`, the growth inhibition in assay [1] was 1%; in assay [4], 95% (active). Also, the inhibition in assay [2] was 7%; in assay [3], -1%. Moreover, the outcome in assay [5], in assay [6], in assay [7] and in assay [8] was inactive.
